Assay outcomes deposited in PubChem BioAssay by several laboratories.
The list is not random: actives were taken first. Their share in the collection is about 1.3%.
NPR2 activator: GC-B (human) receptor activation. P20594. HEK293-GC-B cells, CNP EC30, cGMP TR-FRET; 0% at EC30 CNP, 100% saturating CNP. activation, % at 10 µM. 370,000 tested, 0.11% active. AID 1920062;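 active means activation at 10 µM reaching about 35% in either raw or pattern-adjusted values, limit read from the data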
ADAM10 inh: ADAM10 inhibition, QFRET primary screen; O14672; recombinant ADAM10, EDANS/DABCYL FRET peptide cleavage, 3 h; inhibition, % at 7 µM; 370,000 tested, 0.62% active; AID 720582;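 active means inhibition above a per-campaign cutoff equal to the mean of compounds falling between control-based bounds plus 3 SD, cut at about 20% in these data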;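 further: 0% = DMSO wells while the 100% control is not disclosed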
NPR1 activator: GC-A (human) enzyme activation. P16066. HEK293 GC-A cells, cGMP TR-FRET, EC30 ANP; 0% at EC30 ANP, 100% saturating ANP. activation, % at 10 µM. 370,000 tested, 0.14% active. AID 1671463; in the data active means activation above about 40%
ADAM17 inh: ADAM17 inhibition, QFRET primary screen. 370,000 tested, 0.83% active. inhibition, % at 6.95 µM. recombinant ADAM17, EDANS/DABCYL FRET peptide cleavage. AID 720648. P78536;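 active means inhibition above the mean of compounds lying between control limits plus 3 SD, set per campaign, cut at about 8.5% in these data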;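 further: 0% = DMSO-only wells as the low control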
ADAM10 confirm: human ADAM10 inhibition, confirmation. shares compounds with ADAM10 inh. ADAM10 QFRET peptide cleavage, EDANS fluorescence. inhibition, % at 6.95 µM. 2,100 tested, 1% active;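 active means inhibition above about 20% chosen separately for each screening run, limit read from the data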;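 further: 0% = DMSO wells and 100% = marimastat wells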
ADAM17 counter: counter-screen for ADAM10 exosite inhibitors: inhibitors of human ADAM17; shares compounds with ADAM10 inh; ADAM17 QFRET peptide cleavage, EDANS fluorescence; inhibition, % at 6.95 µM; 2,100 tested, 0.5% active; AID 743214;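 active means mean triplicate inhibition above the solvent-only control wells' mean plus 3 SD, cut at about 12% in these data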;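 further: 0% = DMSO wells and 100% = marimastat wells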
* marks the source's active call; other numbers are inactive results; x = no result shown; ! = repeats disagree.

SMILES	NPR2 activator	ADAM10 inh	NPR1 activator	ADAM17 inh	ADAM10 confirm	ADAM17 counter
CCC(CO)Oc1cc(NCc2ccccc2)c2ncn(C(C)C)c2c1 (centres undefined)	2	-2	2	-2	x	x
COc1cc(/C=N/OCC(=O)Nc2ccc(OC(F)F)cc2)ccc1OCc1ccccc1	1	23*	-2	1	11	4
O=C(NC(NC(=S)Nc1ccc(Cl)c(Cl)c1)C(Cl)(Cl)Cl)c1ccco1 (centres undefined)	11	29*	2	9	4	2
COC(=O)c1cnc(Nc2nc(C(N)COCc3ccccc3)cs2)nc1C(F)(F)F (centres undefined)	-2	22*	-3	5	3	1
C[C@@H]1CN([C@@H](C)COC(=O)C(C)(C)C)C(=O)c2cc(NC(=O)Nc3ccccc3)ccc2O[C@@H](C)CCCCO[C@H]1CN(C)S(=O)(=O)c1ccc(F)cc1	2	25*	1	6	15	5
Cc1ccc(Cl)cc1NC(=S)NCCCSC1CCCCC1	-3	22*	3	2	2	1
NS(=O)(=O)c1cnccc1Nc1cccc(F)c1	0	-6	6	-5	x	x
Cc1ccc(S[C@@H](CCN2CC[C@H](C)CCC2=O)c2ccccc2)cc1	-2	-2	-3	-3	x	x
O=C(Nc1ccccc1)C1=C[C@H](c2ccc(C(F)(F)F)cc2)C[C@H](OCc2ccc(CO)cc2)O1	2	26*	0	8.6*	7	3
CCC(C)NC(=O)c1cccc(OCc2c(C)noc2C)c1 (centres undefined)	2	-1	-2	0	x	x
C#CCN(C[C@@H]1[C@@H](OC(=O)NCc2ccc(OC)c(OC)c2)[C@@H](OC(=O)NCc2ccc(OC)c(OC)c2)Cn2c(=O)n(CCCCCC)c(=O)n21)S(=O)(=O)c1ccc(C)cc1	0	21*	5	9	12	3
O=C1[C@@H](C2CC2)[C@@H]2c3ccccc3C=NN2[C@@H]2c3ccccc3C=NN12	-6	1	0	2	x	x
O=C(c1ccccc1O)N1N=C(C(F)(F)F)CC1(O)c1ccc([N+](=O)[O-])cc1 (centres undefined)	2	27*	2	6	1	0
CCOC(=O)[C@]12CCC=C1N(Cc1ccco1)C(=O)[C@H](CC(=O)NCCCN1CCCC1=O)C2	5	-10	1	-5	x	x
O=C(NCc1ccccc1)C1=C[C@H](c2ccccc2)C[C@H](OCc2ccc(CO)cc2)O1	-5	20*	-7	8	1	1
Cc1ccc(/C=C2/NC(=O)N(Cc3ccccc3)C2=O)s1	-1	1	3	-3	x	x
NS(=O)(=O)c1ccc(CNC(=O)C2(c3ccc(Cl)cc3)CC2)cc1	0	-3	-6	-3	x	x
COc1ccc(/C=N/NC(=O)c2ccn[nH]2)cc1COc1ccc(Cl)cc1Cl	-5	21*	3	3	7	3
Cc1cc(C)c(OCC(=O)Nc2cccc(NC(=O)c3ccco3)c2)c(Br)c1	3	21*	4	8	6	2
O=C(Nc1ccc2c(c1)N(Cc1ccccc1)C(=O)c1ccccc1S2)NC1CC1	0	21*	-10	7	4	1
CC(=O)c1ccccc1-c1csc2ncnc(Sc3nnnn3C)c12	7	76*	0	-6	1	0
COc1ccc(C(=O)NCCN2C(=O)C3C4C=CC(C4)C3C2=O)cc1OC (centres undefined)	1	1	-2	0	x	x
CCOc1ccc(CCN2C(=S)N([C@@H](Cc3ccc(O)cc3)CN3CCC[C@@H]3CN3C(=S)NC[C@@H]3CC(C)C)C[C@@H]2Cc2ccccc2)cc1	2	21*	0	4	12	5
COc1ccc(Oc2cn[nH]c2-c2ccc(OCC(=O)NN)cc2O)cc1	1	10	2	4	x	x
CS(=O)(=O)N(CC(=O)Nc1ccc2c(c1)OCCO2)Cc1ccc(Cl)cc1	5	5	-2	4	x	x
SMILES	NPR2 activator	ADAM10 inh	NPR1 activator	ADAM17 inh	ADAM10 confirm	ADAM17 counter
Cc1[nH]c(N=Nc2ccccc2)nc1N=Nc1ccccc1	0	21*	-2	5	0	1
Cc1noc(NS(=O)(=O)c2ccc(NC(=O)/C=C/c3ccc(Br)cc3)cc2)c1C	-1	22*	-1	-2	0	0
O=c1c2ccccc2nc2n1CCc1c-2[nH]c2ccccc12	16	-20	17	-11	x	x
O=C(CCNc1cc(Cl)cc(Cl)c1)c1cccs1	-4	22*	2	7	6	2
C#CCNC(=O)C[C@@H]1C[C@@]2(C(=O)OCC)CCCC=C2N(Cc2cccc3ccccc23)C1=O	-2	7	-8	6	x	x
CC/C=C\[C@H](O)[C@H](O)C1=C(C)C(=O)[C@]2(O1)C(=O)N[C@@](OC)(C(=O)c1ccccc1)C2O (some centres undefined)	3	63*	3	-7	7	3
CN(Cc1ccccc1)C(=O)c1cccc(NC(=O)Cc2ccc(NC(=O)C3CCCN(C(=O)C4CC4)C3)cc2)c1 (centres undefined)	-1	-7	-4	-4	x	x
CC(C)c1cc(C(=O)N(C2CCCCC2)C2CCCCC2)no1	-2	-9	-2	-5	x	x
C[C@H](CCC(=O)OCc1cn(CC(=O)c2ccc(O)cc2)nn1)C1CC[C@H]2[C@@H]3CC[C@@H]4C[C@H](O)CC[C@]4(C)[C@H]3C[C@H](O)[C@]12C (some centres undefined)	4	30*	0	7	8	1
COc1ccccc1-n1c(SCC(=O)Nc2ccccc2C)nc(O)cc1=O	4	13	5	0	x	x
O=C(Nc1cnn(Cc2ccc(F)cc2)c1)c1cnccn1	-5	12	-7	5	x	x
Cc1cccc(NC(=O)c2cc3n(n2)C(C(F)(F)F)CC(c2ccc4c(c2)OCO4)N3)c1 (centres undefined)	-4	22*	0	5	2	-1
CC1CC(=O)C2=C(C1)Nc1ccccc1SC2c1ccc(F)cc1 (centres undefined)	-6	21*	-8	2	4	1
N#Cc1nc(COc2ccc(Br)cc2)oc1N1CCCC1	-9	21*	2	5	2	0
O=C(c1ccc(C#CC2(O)CCCCC2)cc1)N1CCN(C(c2ccccc2)c2ccccc2)CC1	0	25*	-1	4	6	2
CCSc1nc(N2CCCCC2)c2c(c1C#N)CCCC2	0	1	-41	4	x	x
CCCCOc1cccc(C(=O)Nc2ccc(S(=O)(=O)Nc3nnc(CC)s3)cc2)c1	-2	21*	-4	1	1	0
COc1cccc(C(C)(O)c2nc(-c3ccc(C)c(C)c3)cs2)c1 (centres undefined)	-5	21*	-2	8	8	2
COc1ccc(S(=O)(=O)NCC(=O)N(Cc2ccco2)C(C(=O)NC(C)(C)C)C(C)C)cc1 (centres undefined)	1	20*	0	0	1	0
CN(CC(=O)Nc1ccc(Cl)c(C(F)(F)F)c1)C(=O)Cc1c[nH]c2ccccc12	-7	25*	-4	-4	1	0
FC(F)(F)c1cc(CCN2C(=S)NC[C@@H]2Cc2ccccc2)cc(C(F)(F)F)c1	-3	27*	-3	8	12	4
